From PubChem BioAssay (Tox21)
Records with an inconclusive call do not appear. Activity calls are given as the source filed them. Unless noted, calls follow the shape of the full dose curve.

Experiments:
[1] = Nuclear factor erythroid 2-related factor 2/antioxidant responsive element (Nrf2/ARE) small molecule agonists: qHTS cell viability counter screen in human keratinocytes (AID 1919968; active = well fitted curve in the direction sought with a large enough effect in the repeat runs; an effect the other way counts as inactive or inconclusive; also: nearly all actives have a fitted effect of over 55% in size; also: potency is read from the fitted curve at half-maximal effect)
In short: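 KeratinoSens cells (HaCaT keratinocytes stably carrying an ARE-luciferase reporter) were seeded at 1,500 cells/well and rested 5 h at 37 C/5% CO2. They were then exposed to compounds in DMSO for 23 h. Viability was read by CellTiter-Fluor fluorescence after 1 h.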

[2] = Nuclear factor erythroid 2-related factor 2/antioxidant responsive element (Nrf2/ARE) small molecule agonists: luciferase reporter gene qHTS assay in human keratinocytes (AID 1919969); also: nearly all actives have a fitted effect of over 35% in size; also: potency is read from the fitted curve at half-maximal effect
[3] = target: Gonadotropin-releasing hormone receptor (Homo sapiens) (UniProt P30968); experiment: Human gonadotropin-releasing hormone receptor (GnRHR) small molecule agonists, calcium flux assay in GnRHR-HEK293 cells (AID 1920063); also: nearly all actives have a fitted effect of over 35% in size
In short: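 HEK293 cells stably expressing human GnRHR were plated 18 h at 37 °C, loaded with calcium dye 1 h at 37 °C, then given compound in agonist mode; fluorescence (Ex/Em 480/540) read kinetically for 3 min at 1 s intervals.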

[4] = target: KiSS-1 receptor (Homo sapiens) (UniProt Q969F8); experiment: Human kisspeptin (KISS1R) small molecule agonists, calcium flux assay in KISS1R-HEK293 cells (AID 1920064; active = well fitted curve in the direction sought with a large enough effect in the repeat runs; an effect the other way counts as inactive or inconclusive)
In short: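 HEK293 cells stably expressing human KISS1R were plated 18 h at 37 °C, loaded with calcium dye for 1 h at 37 °C, then given compound by pin tool. Fluorescence (Ex/Em 480/540) was read kinetically for 3 min.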

[5] = G protein-coupled receptor (GPCR) small molecule agonists, calcium flux assay: HEK293 wild type cell line counter screen (AID 1920065)
In short: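 Cells were plated and cultured 18 h at 37 C/5% CO2, then loaded with calcium dye for 1 h at 37 C. Compounds in DMSO were pin-transferred in agonist mode, and fluorescence (Ex/Em 480/540) was read kinetically for 3 min at 1 s intervals.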

[6] = p53 small molecule agonists, cell-based qHTS assay with human liver microsomes (AID 1963577);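 also: p53 response element beta-lactamase reporter cells with liver microsomes plus NADPH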
In short: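 With metabolic activation: human liver microsomes (0.5 mg/mL final) plus NADPH (0.5 mg/mL final) added alongside compounds to p53RE-bla cells; 16 h 37 C exposure; beta-lactamase read by LiveBLAzer fluorescence.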

[7] = p53 small molecule agonists, cell-based qHTS assay with rat liver microsomes (AID 1963578)
In short: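 Metabolic activation by rat liver microsomes and NADPH, each 0.5 mg/mL final, added right after compounds to p53RE-bla reporter cells (4,000/well, plated 5 h earlier). 16 h at 37 C, then LiveBLAzer substrate for 2 h at room temperature in the dark; fluorescence read-out.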

[8] = p53 small molecule agonists, cell-based qHTS assay with human liver microsomes: qHTS cell viability counter screen (AID 1963579); also: nearly all actives have a fitted effect of over 45% in size
In short: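 Metabolic activation used human liver microsomes and NADPH, both 0.5 mg/mL final, over 16 hours at 37 C on p53RE-bla cells (4,000/well). Cytotoxicity measured by CellTiter-Glo luminescence, 30 min at room temperature.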

[9] = p53 small molecule agonists, cell-based qHTS assay with rat liver microsomes: qHTS cell viability counter screen (AID 1963580); also: nearly all actives have a fitted effect of over 45% in size
In short: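 HCT-116 p53RE-bla, 4,000 cells/well, 5 h pre-incubation; cpd + rat liver microsomes 0.5 mg/mL + NADPH 0.5 mg/mL (final); 16 h, 37 C; CellTiter-Glo, 30 min RT; luminescence.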

[10] = p53 small molecule agonists, cell-based qHTS assay: qHTS cell viability counter screen (AID 1963581); also: nearly all actives have a fitted effect of over 45% in size
In short: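 p53RE-bla HCT-116 cells were exposed to compounds for 16 h at 37 C; after the beta-lactamase FRET read in the same wells, CellTiter-Glo was added and luminescence (intracellular ATP) read after 30 min at room temperature.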

[11] = p53 small molecule agonists, cell-based qHTS assay (AID 1963582; active = well fitted activation curve with a large enough effect in the signal ratio in the repeat runs, not every such curve was filed as active; the % refers to the signal ratio)
In short: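 p53RE-bla beta-lactamase reporter cells rested 5 h at 37 C/5% CO2, then received compounds in DMSO by pin transfer and were incubated 16 h at 37 C. LiveBLAzer B/G FRET substrate was loaded for 2 h at room temperature before fluorescence reading.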

[12] = target: 5-hydroxytryptamine receptor 2A (Homo sapiens) (UniProt P28223); experiment: 5-hydroxytryptamine receptor 2A (HTR2A) small molecule antagonists, cell-based qHTS assay (AID 1963586); also: nearly all actives have a fitted effect of over 45% in size; also: potency is read from the fitted curve at half-maximal effect
In short: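 Antagonist-mode intracellular calcium assay: DOI (4 nM) added after 5 min compound pre-incubation at room temperature to dye-loaded HTR2A-CHO cells. Fluorescence followed for 3 min, sampled every second.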

[13] = target: 5-hydroxytryptamine receptor 2A (Homo sapiens) (UniProt P28223); experiment: 5-hydroxytryptamine receptor 2A (HTR2A) small molecule agonists, cell-based qHTS assay (AID 1963587); also: nearly all actives have a fitted effect of over 30% in size
In short: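 Kinetic calcium-flux fluorescence (2 min, 1 sec intervals) after compound addition in agonist mode. HTR2A-CHO cells were cultured 18 h, then dye-loaded 1 h at 37 C.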

[14] = target: Muscarinic acetylcholine receptor M1 (Homo sapiens) (UniProt P11229); experiment: Cholinergic receptor muscarinic 1 (CHRM1) small molecule antagonists, cell-based qHTS assay (AID 1963588); also: nearly all actives have a fitted effect of over 40% in size; also: potency is read from the fitted curve at half-maximal effect
In short: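 CHRM1-CHO calcium-flux assay, antagonist mode. Cells were seeded 18 h, dye-loaded 1 h at 37 C and given compound for 5 min at RT, then acetylcholine was added at 50nM. FDSS fluorescence was read 3 min; 15 concentrations, three runs.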

[15] = target: Muscarinic acetylcholine receptor M1 (Homo sapiens) (UniProt P11229); experiment: Cholinergic receptor muscarinic 1 (CHRM1) small molecule agonists, cell-based qHTS assay (AID 1963589); also: nearly all actives have a fitted effect of over 35% in size
In short: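 CHO cells stably expressing human CHRM1, seeded 18 h at 37 C/5% CO2, dye-loaded 1 h at 37 C, then given compound in agonist mode; intracellular calcium fluorescence read kinetically at 1 s intervals. Fifteen concentrations, three independent runs.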

[16] = cAMP Responsive Elements (CRE) small molecule agonists, cell-based qHTS assay (AID 1963590)
In short: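 CRE-bla HEK 293T cells in DMEM with 10% dialyzed FBS, NEAA, pyruvate and 25 mM HEPES were plated 18 h at 37 C/5% CO2, then exposed to compounds in DMSO for 3 h before LiveBLAzer B/G FRET substrate addition.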

[17] = cAMP Responsive Elements (CRE) small molecule antagonists, cell-based qHTS assay (AID 1963591; active = well fitted inhibition curve with a large enough effect in the signal ratio in the repeat runs, not every such curve was filed as active; the % refers to the signal ratio)
In short: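 CRE-bla HEK293T cells were plated 18 h at 37 °C/5% CO2, pinned with compound in DMSO, then stimulated with NKH477 at 0.25 uM final for 3 h. LiveBLAzer B/G FRET substrate was added and plates incubated 2 h at room temperature.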

[18] = target: Beta-2 adrenergic receptor (Homo sapiens) (UniProt P07550); experiment: Adrenergic beta2 receptor (ADRB2) small molecule antagonists, cell-based qHTS assay (AID 1963592); also: series mostly up to about 92 µM; nearly all actives have a fitted effect of over 50% in size
In short: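 Cells (CHO, stable ADRB2 overexpression) incubated 18-20hr at 37C; compounds added from DMSO; agonist mix (1nM isoproterenol, 100uM IBMX, 25uM Ro-20-1724) added; 0.5hr RT; d2-cAMP and anti-cAMP-cryptate added; 1hr RT; 665/615 nm read.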

[19] = target: D(2) dopamine receptor (Homo sapiens) (UniProt P14416); experiment: Dopamine D2 receptor (DRD2) small molecule agonists, cell-based qHTS assay (AID 1963594); also: nearly all actives have a fitted effect of over 35% in size
In short: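 cAMP accumulation in DRD2-HEK293 cells measured by HTRF after 1 h detection; compounds added 10 min before NKH477 (200nM […]) forskolin-analogue stimulation, 30 min at room temperature, with Ro20-1724 present at 0.1 mM final.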

[20] = target: D(2) dopamine receptor (Homo sapiens) (UniProt P14416); experiment: Dopamine D2 receptor (DRD2) small molecule antagonists, cell-based qHTS assay (AID 1963595; active = well fitted inhibition curve with a large enough effect in the signal ratio in the repeat runs, with a control signal flat; the % refers to the signal ratio)
In short: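 HEK293 cells stably expressing DRD2 were preincubated with 0.1 mM Ro20-1724, then with compound for 10 min at room temperature. Cells were stimulated with 200 nM NKH477 plus 12 nM quinpirole for 30 min, and cAMP was read by HTRF.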

Measured: Potency

Sequence of Gonadotropin-releasing hormone receptor (Homo sapiens) (P30968 whole entry, looked up): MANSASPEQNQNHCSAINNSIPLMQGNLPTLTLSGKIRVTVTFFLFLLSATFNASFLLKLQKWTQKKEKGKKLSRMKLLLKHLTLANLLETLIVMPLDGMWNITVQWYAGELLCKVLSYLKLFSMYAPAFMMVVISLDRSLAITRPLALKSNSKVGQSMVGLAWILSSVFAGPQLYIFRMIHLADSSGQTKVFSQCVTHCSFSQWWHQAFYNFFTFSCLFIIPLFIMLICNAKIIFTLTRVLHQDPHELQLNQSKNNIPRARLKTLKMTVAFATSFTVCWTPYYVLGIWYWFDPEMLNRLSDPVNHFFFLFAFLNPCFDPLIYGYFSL
Sequence of Beta-2 adrenergic receptor (Homo sapiens) (P07550 whole entry, looked up): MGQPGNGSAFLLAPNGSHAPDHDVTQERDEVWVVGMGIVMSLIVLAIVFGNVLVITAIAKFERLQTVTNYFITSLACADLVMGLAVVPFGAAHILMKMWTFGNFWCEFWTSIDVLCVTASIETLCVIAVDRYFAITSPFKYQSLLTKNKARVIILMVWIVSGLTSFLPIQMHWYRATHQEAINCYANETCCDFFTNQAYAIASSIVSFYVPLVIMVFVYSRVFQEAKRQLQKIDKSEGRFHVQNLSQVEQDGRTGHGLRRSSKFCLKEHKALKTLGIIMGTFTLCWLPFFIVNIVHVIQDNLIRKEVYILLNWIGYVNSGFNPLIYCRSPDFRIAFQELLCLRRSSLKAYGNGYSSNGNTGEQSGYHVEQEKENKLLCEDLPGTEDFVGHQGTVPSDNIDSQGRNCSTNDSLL
Sequence of 5-hydroxytryptamine receptor 2A (Homo sapiens) (P28223 whole entry, looked up): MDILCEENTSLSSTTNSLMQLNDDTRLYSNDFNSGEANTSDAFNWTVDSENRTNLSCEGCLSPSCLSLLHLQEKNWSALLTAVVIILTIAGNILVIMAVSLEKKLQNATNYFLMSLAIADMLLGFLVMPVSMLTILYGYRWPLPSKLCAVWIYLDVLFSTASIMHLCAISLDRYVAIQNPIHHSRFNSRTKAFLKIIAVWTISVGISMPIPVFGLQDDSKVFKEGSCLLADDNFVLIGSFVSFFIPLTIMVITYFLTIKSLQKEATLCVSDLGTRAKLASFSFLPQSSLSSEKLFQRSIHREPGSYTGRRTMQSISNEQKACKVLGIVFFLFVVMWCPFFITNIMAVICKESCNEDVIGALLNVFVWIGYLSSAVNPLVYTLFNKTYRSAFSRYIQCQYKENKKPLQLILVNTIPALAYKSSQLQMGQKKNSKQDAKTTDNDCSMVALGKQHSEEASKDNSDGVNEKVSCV
Sequence of Muscarinic acetylcholine receptor M1 (Homo sapiens) (P11229 whole entry, looked up): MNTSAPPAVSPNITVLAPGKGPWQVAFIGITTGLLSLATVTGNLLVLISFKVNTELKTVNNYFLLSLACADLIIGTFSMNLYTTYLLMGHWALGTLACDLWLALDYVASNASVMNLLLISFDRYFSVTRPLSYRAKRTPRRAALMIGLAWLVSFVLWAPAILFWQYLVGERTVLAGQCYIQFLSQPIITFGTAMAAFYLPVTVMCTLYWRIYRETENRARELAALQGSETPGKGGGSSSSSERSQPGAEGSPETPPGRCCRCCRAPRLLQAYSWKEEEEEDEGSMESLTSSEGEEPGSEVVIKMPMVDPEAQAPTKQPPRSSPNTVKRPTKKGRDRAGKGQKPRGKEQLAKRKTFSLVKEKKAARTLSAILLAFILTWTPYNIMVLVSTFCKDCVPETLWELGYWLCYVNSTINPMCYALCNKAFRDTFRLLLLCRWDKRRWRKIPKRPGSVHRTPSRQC
Sequence of KiSS-1 receptor (Homo sapiens) (Q969F8 whole entry, looked up): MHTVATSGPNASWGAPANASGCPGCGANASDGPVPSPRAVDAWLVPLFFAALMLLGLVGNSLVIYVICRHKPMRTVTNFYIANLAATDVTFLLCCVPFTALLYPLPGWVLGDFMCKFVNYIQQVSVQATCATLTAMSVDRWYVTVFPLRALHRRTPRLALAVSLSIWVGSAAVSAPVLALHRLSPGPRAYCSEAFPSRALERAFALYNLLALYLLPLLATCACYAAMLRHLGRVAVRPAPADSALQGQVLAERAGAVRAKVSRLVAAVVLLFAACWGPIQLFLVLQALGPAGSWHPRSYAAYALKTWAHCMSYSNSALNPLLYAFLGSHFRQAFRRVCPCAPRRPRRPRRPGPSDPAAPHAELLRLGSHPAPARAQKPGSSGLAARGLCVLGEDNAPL
Sequence of D(2) dopamine receptor (Homo sapiens) (P14416 whole entry, looked up): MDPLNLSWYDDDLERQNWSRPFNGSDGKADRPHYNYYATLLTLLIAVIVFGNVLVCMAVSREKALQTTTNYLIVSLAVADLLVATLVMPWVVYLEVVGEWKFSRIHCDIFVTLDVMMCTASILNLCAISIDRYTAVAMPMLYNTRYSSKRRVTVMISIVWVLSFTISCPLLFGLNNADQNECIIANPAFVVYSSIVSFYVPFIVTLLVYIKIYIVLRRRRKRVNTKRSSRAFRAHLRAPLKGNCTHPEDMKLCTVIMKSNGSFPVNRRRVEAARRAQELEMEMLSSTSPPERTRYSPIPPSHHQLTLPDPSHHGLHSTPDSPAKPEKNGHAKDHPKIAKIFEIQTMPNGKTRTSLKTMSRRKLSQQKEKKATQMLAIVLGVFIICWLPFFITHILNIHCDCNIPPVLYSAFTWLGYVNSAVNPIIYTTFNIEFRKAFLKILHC

COc1ccc(C(O)(c2cncnc2)C2CC2)cc1 (configuration not stated)
inactive: all assays above

CC(C)(Cl)Cl
inactive: all assays above

Nc1ccc(Cl)c(Cl)c1
not listed: [20]
inactive: all other assays above

CCCCN=C=O
inactive: all assays above

C=CC(=O)OC(C)(C)C
not listed: [20]
inactive: all other assays above

CCCSC(=O)Cl
inactive: all assays above

CC(C)[N+](C)(CCC(C(N)=O)(c1ccccc1)c1ccccc1)C(C)C
active: [14] 0.0023 µM
inactive: all other assays above

N#CCCCl
inactive: all assays above

Nc1ccccc1C(=O)O
inactive: all assays above

CC(O)CN1CCN(CC(=O)[O-])CCN(CC(=O)[O-])CCN(CC(=O)[O-])CC1.[Gd+3] (configuration not stated)
inactive: all assays above

C#CCO
inactive: all assays above

C(=NC1CCCCC1)=NC1CCCCC1
active: [1] 54.8 µM | [2] 30.6 µM
inactive: all other assays above

CCCCOCC1CO1 (configuration not stated)
inactive: all assays above

CCCCCCCCCCCOC(=O)c1ccccc1C(=O)OCCCCCCCCCCC
inactive: all assays above

ClC1=C(Cl)[C@]2(Cl)[C@@H]3[C@@H](Cl)[C@H](Cl)C[C@@H]3[C@@]1(Cl)C2(Cl)Cl
inactive: all assays above

O=C(CBr)c1ccc(O)cc1
active: [2] 68.6 µM
inactive: all other assays above

CCCCOC(=O)c1ccccc1C(=O)OCCCC
inactive: all assays above

Cc1ccc(C(=O)Cl)cc1
inactive: all assays above

CN(C)C(=O)C(c1ccccc1)c1ccccc1
inactive: all assays above

COc1cc(N)c(Cl)cc1C(=O)NC1CN2CCC1CC2 (configuration not stated)
active: [12] 5.79 µM
inactive: all other assays above

O=[N+]([O-])c1ccccc1O
inactive: all assays above

O=C(O)C(F)(F)C(F)(F)C(F)(F)C(F)(F)C(F)(F)C(F)(F)C(F)(F)F
inactive: all assays above

COC(=O)C(Cl)C(=O)OC
inactive: all assays above

CCC(=O)c1ccccc1
inactive: all assays above

COc1cc(OC)nc(Sc2cccc(Cl)c2C(=O)O)n1
inactive: all assays above

O=C(O)c1ccccn1
inactive: all assays above

COC(=O)NC(=S)Nc1ccccc1NC(=S)NC(=O)OC
not listed: [20]
inactive: all other assays above
